Only some compounds are listed: those with a hit (about 1.6% of all), similar ones and a draw of the others.
LYPLA1 counter: counter-screen for PME1 inhibitors: inhibitors of human LYPLA1; O75608; recombinant LYPLA1, FP-Rh probe fluorescence polarization; inhibition, % at 5.9 µM; actives 0.16% (n = 320,000);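 active = inhibition above the mean of all tested compounds plus 3 SD, set per campaign, cut at about 14% in these data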;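 also: inhibitors block serine hydrolase probe labeling of LYPLA1 so polarization falls; 0% = enzyme with DMSO and 100% = wells lacking LYPLA1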
Target sequence (O75608 whole entry, looked up): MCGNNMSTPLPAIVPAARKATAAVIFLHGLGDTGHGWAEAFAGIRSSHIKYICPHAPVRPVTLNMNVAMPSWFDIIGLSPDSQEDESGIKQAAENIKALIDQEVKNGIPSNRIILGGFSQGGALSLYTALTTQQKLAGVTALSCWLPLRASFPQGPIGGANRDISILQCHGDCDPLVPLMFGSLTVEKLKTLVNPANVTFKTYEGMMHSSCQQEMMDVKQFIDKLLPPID
PREPL inhibitor: inhibits the human prolyl oligopeptidase-like enzyme | recombinant PREPL, fluorescence polarization activity-based probe | Q4J6C6 | actives 0.68% (n = 320,000) | AID 2751 | inhibition, % at 5.96 µM;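 also: 0% = enzyme with DMSO and 100% = wells lacking enzyme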
Fam108B inh: blocks mouse Fam108B hydrolase in RBBP9 counter-screen; recombinant Fam108B, FP-Rh probe fluorescence polarization; inhibition, % at 9.51 µM; actives 0.33% (n = 300,000);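 active = inhibition above the screen mean inhibition plus 3 SD, computed separately per campaign, cut at about 18% in these data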;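 also: inhibitors lower polarization as less probe binds the enzyme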
LYPLA2 counter: LYPLA2 (human) inhibition in PME1 counter-screen; inhibition, % at 5.9 µM; recombinant LYPLA2, FP-Rh probe fluorescence polarization; AID 2177; actives 0.38% (n = 320,000);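 active = inhibition above the screen-wide mean plus 3 SD, limit set per campaign, cut at about 26% in these data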;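 also: 0% = LYPLA2 with DMSO and 100% = wells lacking LYPLA2 enzyme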
Target sequence (O95372 whole entry, looked up): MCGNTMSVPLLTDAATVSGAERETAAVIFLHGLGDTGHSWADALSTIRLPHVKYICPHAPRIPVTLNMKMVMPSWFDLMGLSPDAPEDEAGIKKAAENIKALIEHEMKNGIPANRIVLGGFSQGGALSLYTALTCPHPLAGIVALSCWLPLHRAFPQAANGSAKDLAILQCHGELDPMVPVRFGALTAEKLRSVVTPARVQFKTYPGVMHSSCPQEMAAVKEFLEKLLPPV
PME-1 primary: PME-1 (human) inhibition. AID 2130. Q9Y570. inhibition, % at 5.9 µM. recombinant PME-1, FP-Rh probe fluorescence polarization. actives 0.53% (n = 320,000);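 active = inhibition above the campaign mean of all compounds plus 3 SD, cut at about 26% in these data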;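 also: competitive labeling of PME-1 active site by serine hydrolase directed probe; 0% = PME-1 with DMSO and 100% = wells lacking PME-1 enzyme; inhibitors block probe labeling so polarization falls and inhibition rises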
MEX-5 binding: C. elegans MEX-5 TCR-2 RNA binding activity. AID 1832. MEX-5/FITC-TCR2 RNA binding, fluorescence polarization; active compounds read low. activity score (negative = inhibition of binding), % at 10 µM. actives 0.38% (n = 300,000). Q9XUB2;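 active = inhibition past about -25% in most replicates, and total fluorescence under double the plate's negative control median, limit read from the data; inconclusive = replicates evenly split on the limit, or fluorescence at least double controls; inactive = too little inhibition in most replicates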;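 also: 0% = DMSO and -100% = 5 µM competing unlabeled TCR2 RNA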
Fam108b confirm: confirmation of mouse Fam108b serine hydrolase inhibitors; shares compounds with Fam108B inh; recombinant Fam108b, FP-Rh probe fluorescence polarization; inhibition, % at 9.51 µM; actives 44% (n = 930);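 active = inhibition above a limit from the primary screen, the mean over all compounds plus 3 SD, cut at about 19% in these data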;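 also: 0% = median of active Fam108b wells and 100% = catalytically dead S170A mutant; inhibitors free the probe so polarization falls as inhibition rises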
Fam108b inh: mouse ABHD17B inhibition | inhibition, % at 20 µM | actives 44% (n = 260) | shares compounds with Fam108B inh | recombinant Fam108b, gel-based ABPP, fluorophosphonate probe | AID 588649; in the data active = inhibition above about 40%
LYPLA1 confirm: LYPLA1 (human) inhibition, confirmation counter-screen; AID 2233; actives 69% (n = 480); shares compounds with LYPLA1 counter; recombinant LYPLA1, FP-Rh probe fluorescence polarization; inhibition, % at 5.9 µM;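 active = mean inhibition across replicates above the hit cutoff set in the primary screen, cut at about 15% in these data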;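 also: loss of FP-Rh probe labeling of LYPLA1 seen as lower polarization; 0% = LYPLA1 with DMSO and 100% = wells lacking LYPLA1 enzyme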
LYPLA2 confirm: LYPLA2 (human) inhibition, confirmation counter-screen; shares compounds with LYPLA2 counter; recombinant LYPLA2, FP-Rh probe fluorescence polarization; inhibition, % at 5.9 µM; actives 72% (n = 1,100);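 active = mean inhibition across replicates above the hit cutoff set in the primary screen, cut at about 26% in these data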;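 also: blocked labeling of the enzyme by serine hydrolase FP-Rh probe lowers polarization; 0% = enzyme with DMSO and 100% = wells lacking LYPLA2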
PREPL confirm: human PREPL inhibition, confirmation; shares compounds with PREPL inhibitor; recombinant PREPL, fluorescence polarization activity probe; inhibition, % at 5.96 µM; actives 67% (n = 2,000); AID 2803;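 also: 0% = protein with DMSO and 100% = wells lacking protein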
Active calls of the source: *; i = inactive; ? = inconclusive; . = not tested or not shown. Rule as the data show it, unless noted: active = inhibition above about 43%; inactive = the rest.

SMILES	LYPLA1 counter	PREPL inhibitor	Fam108B inh	LYPLA2 counter	PME-1 primary	MEX-5 binding	Fam108b confirm	PREPL confirm	others
N#C/C(=C(/O)c1ccc(Cl)cc1)c1nc2ccccc2[nH]1	0	0	0	0	-3	0	.	.
CCN1/C(=C/C=C/c2sc3ccccc3[n+]2CC)Sc2ccccc21	-139	i	-310	-291	-296	?	.	.
O=C(CCCSc1ccccc1)Nc1nc(-c2ccccn2)cs1	-3	4	-1	-1	1	2	.	.
COc1ccc(C(=O)NNC(=O)CSc2nnnn2C)cc1	-2	18	0	0	5	0	.	.
O=[N+]([O-])c1cc(Cl)cc(/C=N/NC(=S)Nc2ccc(S(=O)(=O)N3CCOCC3)cc2)c1O	13	46*	39*	5	19	-3	31*	28
O=C1C(Cl)=C(N2CCN(c3ccccc3[N+](=O)[O-])CC2)C(=O)c2ccccc21	1	58*	30*	16	25	-9	32*	44*	Fam108b inh=5
COC(=O)c1ccc(NC(=O)CCN2CCN(c3ccccc3)CC2)cc1	-1	-9	1	-3	-11	1	.	.
CCOc1cc(-c2cc(-c3ccccc3)nc(N)c2C#N)ccc1O	-7	12	-10	-4	6	0	.	.
COCc1cc(CN2CCCC2)c(O)c2ncccc12	-3	8	5	6	0	-8	.	.
COc1cccc(N=Cc2c(O)n(-c3cccc(C)n3)c(=O)c3ccccc23)c1	-3	15	0	-4	7	1	.	.
COCCn1c(N)c(C(=O)NCC2CCCO2)c2nc3ccccc3nc21 (stereo not drawn)	70*	37	61*	71*	38*	-3	-7	.	LYPLA1 confirm=2;LYPLA2 confirm=2
COc1cccc(OCCn2cc(/C=N/NC(=O)c3ccncc3)c3ccccc32)c1	3	50*	25*	6	25	.	2	33
COc1ccc(CCNC(=S)N2CCC(C(=O)c3ccc(F)cc3)CC2)cc1OC	6	1	2	27*	-6	-3	.	.	LYPLA2 confirm=31*
COc1ccc2noc3c2c1C(=O)c1ccccc1-3	25*	50*	20*	29*	26*	?	23*	35	LYPLA1 confirm=21*;LYPLA2 confirm=23
COc1cc([C@H]2Oc3cc([C@H]4Oc5cc(O)cc(O)c5C(=O)[C@@H]4O)ccc3O[C@@H]2CO)ccc1O	21*	11	0	70*	1	2	.	.	LYPLA1 confirm=37*;LYPLA2 confirm=75*
c1ccc(-c2onc(-c3ccco3)c2-c2ccc3c(c2)OCO3)cc1	-1	10	-4	-2	-4	1	.	.
CCN1C(=O)[C@H]2[C@@H](c3ccc(-c4ccc(Cl)c(Cl)c4)c(OC)c3)N[C@@](C)(C(=O)OC)[C@H]2C1=O	5	18	1	6	4	-5	.	.
O=C(/C=C/c1ccccc1)Nc1ccc(S(=O)(=O)N2CCOCC2)cc1	-4	8	-9	3	-4	-2	.	.
Cc1cc(N2CCC(C)CC2)nc2ccc(N3C(=O)CCC3=O)cc12	-1	1	0	-2	-5	-3	.	.
N#CCCN1CCN(Cn2c3ccccc3c3ccccc32)CC1	-3	7	-1	-7	-6	2	.	.
CCOc1cc(/C=N/Nc2nc(N3CCCC3)nc(N3CCCC3)n2)ccc1O	-1	6	-2	4	0	1	.	.
Brc1ccc(C2=CSC3=NCCN23)cc1	2	7	4	10	7	-1	.	.
Cc1ccc(OCCn2cc(/C=N/NC(=O)c3ccncc3)c3ccccc32)cc1	-18	52*	34*	38*	69*	0	-11	65*
CN(c1ccccc1)S(=O)(=O)c1ccc(NC(=O)c2ccc(-c3ccccc3)cc2)cc1	22*	-14	45*	30*	64*	2	80*	.	Fam108b inh=95*;LYPLA1 confirm=26*;LYPLA2 confirm=35*
O=c1c(O)c(-c2cc(O)c(O)c(O)c2)oc2cc(O)cc(O)c12	-31	90*	31*	-22	19	.	-27	55*
SMILES	LYPLA1 counter	PREPL inhibitor	Fam108B inh	LYPLA2 counter	PME-1 primary	MEX-5 binding	Fam108b confirm	PREPL confirm	others
Cc1c2cc(O)c(=O)cc-2oc2cc(O)c(O)cc12	95*	60*	114*	108*	113*	?	138*	.	Fam108b inh=0;LYPLA1 confirm=94*;LYPLA2 confirm=102*
CNc1ccc2c3c(cccc13)C(=O)N(C)C2=O	59*	64*	62*	82*	77*	?	47*	.	Fam108b inh=25;LYPLA1 confirm=47*;LYPLA2 confirm=59*
C=CCn1c(NS(=O)(=O)c2ccccc2)c(S(=O)(=O)c2ccc(C)cc2)c2nc3ccccc3nc21	80*	47*	74*	82*	33*	1	5	13	LYPLA1 confirm=66*;LYPLA2 confirm=90*
O=C(Nc1ccc(Cl)cc1)Nc1ccc2c(c1)N1CCN=C1S2	-12	58*	22*	-2	20	1	10	37
Cc1cc(NS(=O)(=O)c2ccc(NC(=S)NC(=O)c3cccc(S(=O)(=O)N(C)C)c3)cc2)no1	-1	1	-4	6	0	0	.	.
O=S(=O)(Nc1nc2ccccc2nc1NCc1ccco1)c1ccc(Cl)cc1	-2	0	3	0	8	4	.	.
CC1=C(C)CC(C(=O)N2CCN(Cc3ccc4c(c3)OCO4)CC2)C(C(=O)O)C1 (stereo not drawn)	3	4	4	3	-2	1	.	.
O=C(NCCNc1ccc([N+](=O)[O-])cc1)c1ccco1	-2	6	-2	-3	0	2	.	.
c1ccc2c(c1)nc(Nc1ccc3c(c1)OCO3)c1nnnn12	-6	47*	23*	-3	16	2	7	45*
O=C(NCc1ccccc1)c1ccc2nc(-c3ccco3)c(-c3ccco3)nc2c1	-17	61*	19*	-5	16	-1	18	43*
CCOC(=O)N1CC=C2C(C#N)=C(N)C(C#N)(C#N)[C@H](c3ccsc3)[C@H]2C1	0	-1	-1	3	11	?	.	.
